Test results: the supplement of paper PMC10849652
About 7,900 targets were measured; listed, in parts, are those with a hit and a random draw of the rest. About 0.6% of all pairs of compound and target were hits. A number with no mark means an inactive call.

How the values were obtained:
Test in all cases: log2 fold change, soluble protein after heating vs DMSO (PISA); higher = thermal stabilisation; K562 cells, 10 uM, 30 min; active = over 0.2 and 3.5 SD of the protein, either way, in both replicates (recomputed)
bafetinib = compound: Cc1ccc(NC(=O)c2ccc(CN3CC[C@H](N(C)C)C3)c(C(F)(F)F)c2)cc1Nc1nccc(-c2cncnc2)n1 [bafetinib]
Summary of the method: (§1)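 Values are thermal stability changes relative to control samples and are taken from duplicates. They are stated as log2 fold changes. Before quantification by TMTpro 16plex LC-MS/MS with equalised channel sums, K562 cells at 2×10^6 cells/mL were treated with 10 μM compound for 30 min, heated in aliquots for 3 min across 48°C-58°C, pooled, extracted in PBS with 0.5% NP-40 at 4°C, and centrifuged at 21,000xg for 90 min to give the soluble supernatant.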

[1] = compound: Cc1cccc(CC(=O)N2CCc3c2ccc(-c2cn(C)c4ncnc(N)c24)c3F)n1
Summary of the method: as §1

nilotinib = compound: Cc1cn(-c2cc(NC(=O)c3ccc(C)c(Nc4nccc(-c5cccnc5)n4)c3)cc(C(F)(F)F)c2)cn1 [nilotinib]
Summary of the method: as §1

[2] = compound: Cc1nc(Nc2n[nH]c3c2CN(C(=O)N[C@H](CN(C)C)c2ccccc2)C3(C)C)c2sccc2n1
Summary of the method: as §1

dasatinib = compound: Cc1nc(Nc2ncc(C(=O)Nc3c(C)cccc3Cl)s2)cc(N2CCN(CCO)CC2)n1 [dasatinib]
Summary of the method: as §1

[3] = compound: Cc1ncc(-c2ccnc(Nc3ccc(S(C)(=O)=O)cc3)n2)n1C(C)C
Summary of the method: as §1

[4] = compound: Cn1cc(-c2ccc3c(c2)CCN3C(=O)Cc2cccc(C(F)(F)F)c2)c2c(N)ncnc21
Summary of the method: as §1

[5] = compound: Cn1cc(-c2ccc3nnc(C(F)(F)c4ccc5ncccc5c4)n3n2)cn1
Summary of the method: as §1

tipifarnib = compound: Cn1cncc1[C@@](N)(c1ccc(Cl)cc1)c1ccc2c(c1)c(-c1cccc(Cl)c1)cc(=O)n2C [tipifarnib]
Summary of the method: as §1

mubritinib = compound: FC(F)(F)c1ccc(/C=C/c2nc(COc3ccc(CCCCn4ccnn4)cc3)co2)cc1 [mubritinib]
Summary of the method: as §1

[6] = compound: NC(=O)Nc1cc(-c2cccc(F)c2)sc1C(=O)N[C@H]1CCCNC1
Summary of the method: as §1

[7] = compound: NC(=O)c1cnc(N[C@@H]2CCCC[C@@H]2N)nc1Nc1cccc(-n2nccn2)c1
Summary of the method: as §1

[8] = compound: NC1(c2ccc(-c3nc4ccn5c(=O)[nH]nc5c4cc3-c3ccccc3)cc2)CCC1
Summary of the method: as §1

[9] = compound: NCC(=O)Nc1ccc(-n2nc(C(F)(F)F)cc2-c2ccc3c(ccc4ccccc43)c2)cc1
Summary of the method: as §1

entinostat = compound: Nc1ccccc1NC(=O)c1ccc(CNC(=O)OCc2cccnc2)cc1 [entinostat]
Summary of the method: as §1

vorinostat = compound: O=C(CCCCCCC(=O)Nc1ccccc1)NO [vorinostat]
Summary of the method: as §1

citarinostat = compound: O=C(CCCCCCNC(=O)c1cnc(N(c2ccccc2)c2ccccc2Cl)nc1)NO [citarinostat]
Summary of the method: as §1

silmitasertib = compound: O=C(O)c1ccc2c(c1)nc(Nc1cccc(Cl)c1)c1ccncc12 [silmitasertib]
Summary of the method: as §1

[10] = compound: O=C1NC(=O)C(c2cnc3ccccn23)=C1c1cn2c3c(cc(F)cc13)CN(C(=O)N1CCCCC1)CC2
Summary of the method: as §1

[11] = compound: c1cc(OCCN2CCCCC2)cc(-c2n[nH]c3ccc(-c4nnc[nH]4)cc23)c1
Summary of the method: as §1

UniProt Q9Y2X0, sequence (Q9Y2X0 whole entry, looked up): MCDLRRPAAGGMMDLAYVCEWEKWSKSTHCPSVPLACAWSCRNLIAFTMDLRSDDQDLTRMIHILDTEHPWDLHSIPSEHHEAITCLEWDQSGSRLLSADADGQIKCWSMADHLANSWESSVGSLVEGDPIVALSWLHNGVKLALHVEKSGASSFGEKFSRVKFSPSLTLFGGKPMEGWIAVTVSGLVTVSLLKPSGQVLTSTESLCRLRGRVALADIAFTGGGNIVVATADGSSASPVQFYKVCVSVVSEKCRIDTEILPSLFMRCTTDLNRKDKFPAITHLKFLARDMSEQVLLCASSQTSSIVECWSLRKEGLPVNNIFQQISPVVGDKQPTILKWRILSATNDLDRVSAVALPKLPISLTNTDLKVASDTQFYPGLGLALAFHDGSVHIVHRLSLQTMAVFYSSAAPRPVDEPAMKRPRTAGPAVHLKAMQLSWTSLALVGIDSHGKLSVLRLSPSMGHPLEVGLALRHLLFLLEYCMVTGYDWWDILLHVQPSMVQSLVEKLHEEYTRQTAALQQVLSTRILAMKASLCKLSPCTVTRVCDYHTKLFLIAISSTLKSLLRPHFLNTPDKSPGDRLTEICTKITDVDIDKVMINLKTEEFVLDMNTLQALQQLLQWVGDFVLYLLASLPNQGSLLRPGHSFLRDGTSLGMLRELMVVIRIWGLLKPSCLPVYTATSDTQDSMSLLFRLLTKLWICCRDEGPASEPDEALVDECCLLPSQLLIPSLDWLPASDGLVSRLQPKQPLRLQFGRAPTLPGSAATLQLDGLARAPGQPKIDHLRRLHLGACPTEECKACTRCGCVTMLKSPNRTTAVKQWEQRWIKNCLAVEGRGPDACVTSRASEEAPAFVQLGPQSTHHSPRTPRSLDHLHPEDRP
UniProt P36507, sequence (P36507 whole entry, looked up): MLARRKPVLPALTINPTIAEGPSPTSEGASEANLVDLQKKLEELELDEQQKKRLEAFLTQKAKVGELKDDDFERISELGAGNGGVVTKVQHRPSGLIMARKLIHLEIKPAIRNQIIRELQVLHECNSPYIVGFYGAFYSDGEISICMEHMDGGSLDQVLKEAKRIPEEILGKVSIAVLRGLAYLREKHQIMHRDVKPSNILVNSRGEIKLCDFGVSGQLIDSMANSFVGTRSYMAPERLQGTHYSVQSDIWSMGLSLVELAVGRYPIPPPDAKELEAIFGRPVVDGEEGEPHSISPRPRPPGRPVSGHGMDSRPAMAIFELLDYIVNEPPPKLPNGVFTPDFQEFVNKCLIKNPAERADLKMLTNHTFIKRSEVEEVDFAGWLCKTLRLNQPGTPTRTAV
UniProt Q9GZY8, sequence (Q9GZY8 whole entry, looked up): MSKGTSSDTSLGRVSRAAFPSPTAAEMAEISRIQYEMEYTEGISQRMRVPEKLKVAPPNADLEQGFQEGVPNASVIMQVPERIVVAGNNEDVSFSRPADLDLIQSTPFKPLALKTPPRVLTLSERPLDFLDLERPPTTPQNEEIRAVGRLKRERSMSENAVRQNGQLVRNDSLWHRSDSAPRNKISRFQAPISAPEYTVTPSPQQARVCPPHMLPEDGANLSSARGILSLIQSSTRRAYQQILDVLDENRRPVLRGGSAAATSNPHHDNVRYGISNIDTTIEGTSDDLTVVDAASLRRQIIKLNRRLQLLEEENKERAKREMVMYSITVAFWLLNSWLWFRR
UniProt Q92615, sequence (Q92615 whole entry, looked up): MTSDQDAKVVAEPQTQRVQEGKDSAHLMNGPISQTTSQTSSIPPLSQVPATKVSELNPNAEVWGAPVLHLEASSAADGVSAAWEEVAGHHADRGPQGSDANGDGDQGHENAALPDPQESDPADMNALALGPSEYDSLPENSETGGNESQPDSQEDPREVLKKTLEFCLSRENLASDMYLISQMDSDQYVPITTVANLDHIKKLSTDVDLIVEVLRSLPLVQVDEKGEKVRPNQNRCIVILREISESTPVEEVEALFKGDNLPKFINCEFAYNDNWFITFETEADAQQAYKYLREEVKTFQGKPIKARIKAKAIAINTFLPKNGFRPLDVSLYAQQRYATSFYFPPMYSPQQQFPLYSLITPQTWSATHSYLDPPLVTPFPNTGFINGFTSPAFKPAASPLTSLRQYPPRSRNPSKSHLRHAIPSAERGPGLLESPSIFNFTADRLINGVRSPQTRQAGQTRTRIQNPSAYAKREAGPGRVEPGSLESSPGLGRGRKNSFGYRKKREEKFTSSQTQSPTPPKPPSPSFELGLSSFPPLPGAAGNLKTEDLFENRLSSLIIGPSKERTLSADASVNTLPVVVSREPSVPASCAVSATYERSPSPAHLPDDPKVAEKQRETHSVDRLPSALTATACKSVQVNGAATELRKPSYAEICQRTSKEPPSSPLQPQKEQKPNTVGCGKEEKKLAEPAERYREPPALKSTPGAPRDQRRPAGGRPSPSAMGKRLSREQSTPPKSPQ
UniProt O60333, sequence (O60333 whole entry, looked up): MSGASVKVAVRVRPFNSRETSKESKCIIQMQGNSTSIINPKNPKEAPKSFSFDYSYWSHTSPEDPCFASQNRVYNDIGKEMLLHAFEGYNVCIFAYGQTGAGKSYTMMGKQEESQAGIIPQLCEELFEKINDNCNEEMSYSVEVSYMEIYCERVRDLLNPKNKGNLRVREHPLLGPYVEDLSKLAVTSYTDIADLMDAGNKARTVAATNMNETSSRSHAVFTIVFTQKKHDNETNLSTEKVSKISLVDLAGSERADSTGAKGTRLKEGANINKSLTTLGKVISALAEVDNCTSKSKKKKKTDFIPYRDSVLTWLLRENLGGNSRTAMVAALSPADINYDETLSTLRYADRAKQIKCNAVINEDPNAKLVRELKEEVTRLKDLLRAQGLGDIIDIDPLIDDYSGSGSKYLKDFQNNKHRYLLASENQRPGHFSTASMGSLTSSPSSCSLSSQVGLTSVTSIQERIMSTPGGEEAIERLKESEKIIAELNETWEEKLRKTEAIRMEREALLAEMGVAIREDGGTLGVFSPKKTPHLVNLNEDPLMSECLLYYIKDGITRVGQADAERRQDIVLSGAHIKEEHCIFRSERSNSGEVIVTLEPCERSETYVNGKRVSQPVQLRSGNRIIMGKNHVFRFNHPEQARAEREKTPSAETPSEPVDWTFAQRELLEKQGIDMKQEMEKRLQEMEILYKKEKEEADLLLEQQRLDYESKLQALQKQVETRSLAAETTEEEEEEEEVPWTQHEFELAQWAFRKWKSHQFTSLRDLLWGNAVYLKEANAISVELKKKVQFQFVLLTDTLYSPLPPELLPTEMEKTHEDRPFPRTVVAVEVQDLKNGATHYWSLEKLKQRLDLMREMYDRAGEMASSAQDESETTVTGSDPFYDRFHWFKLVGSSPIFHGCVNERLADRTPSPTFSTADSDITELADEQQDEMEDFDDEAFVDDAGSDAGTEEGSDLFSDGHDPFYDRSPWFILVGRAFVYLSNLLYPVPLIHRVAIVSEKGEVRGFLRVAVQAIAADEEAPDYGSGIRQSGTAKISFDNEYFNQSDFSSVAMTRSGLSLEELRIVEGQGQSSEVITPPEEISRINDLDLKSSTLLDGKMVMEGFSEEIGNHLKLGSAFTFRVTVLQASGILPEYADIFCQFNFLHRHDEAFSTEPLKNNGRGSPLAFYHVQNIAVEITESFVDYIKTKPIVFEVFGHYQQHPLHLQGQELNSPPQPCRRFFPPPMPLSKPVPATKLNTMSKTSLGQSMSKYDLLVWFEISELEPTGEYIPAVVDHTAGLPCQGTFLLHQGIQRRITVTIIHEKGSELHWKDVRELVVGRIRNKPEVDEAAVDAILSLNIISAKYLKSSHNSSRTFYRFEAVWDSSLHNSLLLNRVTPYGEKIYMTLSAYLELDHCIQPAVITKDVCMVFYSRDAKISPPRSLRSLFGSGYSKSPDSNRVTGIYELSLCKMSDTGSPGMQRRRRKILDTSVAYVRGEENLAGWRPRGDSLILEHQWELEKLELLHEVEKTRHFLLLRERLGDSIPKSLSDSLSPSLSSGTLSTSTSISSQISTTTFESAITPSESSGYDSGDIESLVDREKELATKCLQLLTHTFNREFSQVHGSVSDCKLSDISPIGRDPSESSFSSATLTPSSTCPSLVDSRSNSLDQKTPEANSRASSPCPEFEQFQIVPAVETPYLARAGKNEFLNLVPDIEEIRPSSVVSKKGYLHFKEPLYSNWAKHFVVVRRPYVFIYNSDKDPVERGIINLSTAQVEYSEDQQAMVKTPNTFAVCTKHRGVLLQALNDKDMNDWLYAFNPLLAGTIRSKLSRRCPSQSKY
UniProt Q12905, sequence (Q12905 whole entry, looked up): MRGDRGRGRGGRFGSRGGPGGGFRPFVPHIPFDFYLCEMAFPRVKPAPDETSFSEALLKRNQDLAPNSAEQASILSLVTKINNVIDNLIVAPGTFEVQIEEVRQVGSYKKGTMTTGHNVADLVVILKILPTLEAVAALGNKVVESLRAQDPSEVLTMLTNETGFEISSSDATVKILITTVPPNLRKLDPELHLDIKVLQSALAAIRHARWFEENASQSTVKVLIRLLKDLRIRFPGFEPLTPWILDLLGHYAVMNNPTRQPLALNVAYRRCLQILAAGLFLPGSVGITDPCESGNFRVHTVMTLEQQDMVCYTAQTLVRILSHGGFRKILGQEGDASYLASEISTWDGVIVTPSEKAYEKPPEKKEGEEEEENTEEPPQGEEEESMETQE
UniProt Q9Y383, sequence (Q9Y383 whole entry, looked up): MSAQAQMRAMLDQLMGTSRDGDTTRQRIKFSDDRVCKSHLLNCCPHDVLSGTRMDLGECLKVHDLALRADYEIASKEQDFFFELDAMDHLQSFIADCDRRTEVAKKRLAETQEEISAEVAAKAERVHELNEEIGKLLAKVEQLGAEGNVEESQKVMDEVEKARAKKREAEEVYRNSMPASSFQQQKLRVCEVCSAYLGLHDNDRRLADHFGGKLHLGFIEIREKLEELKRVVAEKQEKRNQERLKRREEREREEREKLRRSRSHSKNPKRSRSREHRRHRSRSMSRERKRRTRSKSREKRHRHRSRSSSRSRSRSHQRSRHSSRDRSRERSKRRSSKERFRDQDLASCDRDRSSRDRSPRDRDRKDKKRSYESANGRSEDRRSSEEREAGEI

| Target | log2 fold change (bafetinib) | log2 fold change [1] | log2 fold change (nilotinib) | log2 fold change [2] | log2 fold change (dasatinib) | log2 fold change [3] | log2 fold change [4] | log2 fold change [5] | log2 fold change (tipifarnib) | log2 fold change (mubritinib) | log2 fold change [6] | log2 fold change [7] | log2 fold change [8] | log2 fold change [9] | log2 fold change (entinostat) | log2 fold change (vorinostat) | log2 fold change (citarinostat) | log2 fold change (silmitasertib) | log2 fold change [10] | log2 fold change [11] |
| --- | --- | --- | --- | --- | --- | --- | --- | --- | --- | --- | --- | --- | --- | --- | --- | --- | --- | --- | --- | --- |
| KIF1B isoform 4 (UniProt O60333) | -0.056 | -0.004 | 0.01 | 0.073 | -0.066 | -0.064 | -0.044 | 0.033 | -0.004 | -0.004 | 0.043 | -0.059 | -0.16 | -0.03 | 0.011 | 0.063 | 0.054 | 0.009 | -0.037 | -0.062 |
| ILF2 (UniProt Q12905) | 0.093 | -0.012 | -0.011 | 0.251 | 0.121 | 0.3 | -0.151 | -0.084 | 0.006 | -0.071 | -0.02 | 0.024 | 0.121 | 0.109 | -0.049 | -0.059 | -0.037 | 0.13 | 0.378 | -0.18 |
| LUC7L2 (UniProt Q9Y383) | 0.035 | 0.002 | 0.059 | -2.75 (active) | -0.01 | -0.007 | -0.033 | -0.059 | 0.049 | -0.07 | -0.221 | -0.025 | 0.09 | -0.133 | 0.025 | 0.029 | 0.074 | -0.233 | 0.002 | -0.095 |
| ILK (UniProt Q13418) | -0.038 | -0.012 | 0.122 | -0.024 | -0.07 | -0.002 | 0.027 | 0.005 | -0.023 | 0.048 | -0.236 | -0.125 | -0.07 | -0.095 | -0.149 | 0.083 | -0.006 | -0.003 | -0.036 | -0.048 |
| MFF (UniProt Q9GZY8) | -0.065 | -0.049 | -0.057 | -0.073 | 0.014 | -0.017 | -0.011 | -0.05 | 0.073 | 0.035 | -0.098 | -0.224 (active) | -0.125 | -0.102 | -0.015 | 0.006 | -0.007 | 0.04 | -0.06 | -0.135 |
| MAP2K2 (UniProt P36507) | -0.081 | 0.007 | -0.003 | -0.154 | -0.092 | -0.018 | 0.023 | 0.098 | 0.015 | 0.017 | 0 | -0.042 | -0.023 | -0.003 | 0.061 | 0.039 | -0.051 | -0.098 | -0.055 | -0.018 |
| MED16 (UniProt Q9Y2X0) | 0.018 | -0.009 | -0.014 | -0.092 | 0.141 | -0.287 | -0.144 | 0.009 | -0.029 | 0.024 | 0.108 | 0.021 | -0.005 | -0.044 | -0.047 | 0.107 | -0.094 | 0.026 | 0.06 | -0.117 |
| LARP4 isoform 4 (UniProt Q71RC2) | 0.022 | -0.027 | -0.073 | -0.147 | 0 | -0.028 | -0.078 | -0.103 | 0.071 | -0.046 | -0.034 | -0.094 | 0.084 | 0.048 | 0.037 | 0.133 | -0.004 | 0.043 | 0.009 | -0.116 |
| LARP4B (UniProt Q92615) | 0.022 | -0.025 | -0.055 | -0.192 | -0.072 | -0.092 | -0.052 | -0.031 | -0.008 | -0.038 | 0.028 | -0.042 | 0.048 | 0.022 | 0.038 | 0.027 | -0.001 | 0.008 | 0.086 | -0.112 |
